PubChem BioAssay (NCI)
About 79,000 compounds went through this panel and 15% of them were active in at least one assay; those are over-represented in the sample as a whole. Activity calls are given as the source filed them. Rule as the data show it: active = growth inhibition above about 70%; inactive = the rest.

Tests used:
[1] = NCI Yeast Anticancer Drug Screen. Data for the rad50 strain (AID 155);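 also: 0% = growth of vehicle-only cultures of the same strain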; settings: S. cerevisiae rad50 strain growth inhibition; at 50.0 µM; hits give high values
In short: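 DNA repair mutant yeast, compound exposure, growth read-out; inhibition is taken relative to vehicle.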

[2] = NCI Yeast Anticancer Drug Screen. Data for the mec2-1 strain (AID 157); settings: S. cerevisiae mec2-1 strain, at 50.0 µM, hits give high values
In short: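 Yeast mec2-1 mutant treated with compound. Readout: growth inhibition vs vehicle controls.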

[3] = NCI Yeast Anticancer Drug Screen. Data for the sgs1 mgt1 strain (AID 161);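 also: 0% = growth of cultures given vehicle only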; settings: S. cerevisiae sgs1 mgt1 strain, at 50.0 µM, hits give high values
In short: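 Mutant yeast exposed to compound; growth scored against vehicle-only wells.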

[4] = NCI Yeast Anticancer Drug Screen. Data for the cln2 rad14 strain (AID 165);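 also: 0% = growth equal to vehicle treated cultures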; settings: S. cerevisiae cln2 rad14 strain, at 50.0 µM, hits give high values
In short: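 cln2 rad14 yeast strain; compound exposure; growth inhibition read vs vehicle controls.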

[5] = NCI Yeast Anticancer Drug Screen. Data for the bub3 strain (AID 167); settings: S. cerevisiae bub3 mutant strain, at 50.0 µM, hits give high values
In short: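 In this screen, a yeast mutant lacking normal mitotic checkpoint function is challenged with compound. Relative growth versus vehicle gives the inhibition value.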

[6] = NCI Yeast Anticancer Drug Screen. Data for the mlh1 rad18 strain (AID 175); settings: S. cerevisiae mlh1 rad18 strain growth inhibition; at 50.0 µM; hits give high values
In short: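 Yeast w/ defined DNA-repair lesions; compound exposure; growth vs vehicle controls → % inhibition.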

Measured: growth inhibition

NCCN.O=C([O-])[O-].O=C([O-])[O-].[Co+3].[K+]
inactive: [1] 1.5% | [2] 4.6% | [3] 5.2% | [4] 13.2% | [5] -8.9% | [6] -5.55%

COc1ccc(/C=C/C=C2C(=O)NC(=S)NC2=O)cc1
inactive: [1] 25.6% | [2] 4.55% | [3] 29.1% | [4] 11.2% | [5] 0.75% | [6] 25.2%

O=C1NC(=O)C(C(=O)C(=O)Nc2cccc(C(F)(F)F)c2)C(=O)N1
inactive: [1] -17.7% | [2] 0.1% | [3] -44.7% | [4] -1.75% | [5] -31% | [6] -40.9%

COC(=O)C1=COC(C)[C@H]2CN3CCc4c([nH]c5cc(OC)ccc45)C3CC12 (stereo not given in full)
inactive: [1] -0.6% | [2] -9.95% | [3] -7.65% | [4] 0.9% | [5] -12.8% | [6] -9.1%

CC(C(=O)c1ccccc1)N(C)C (stereo not given)
inactive: [1] 2.15% | [2] -6.85% | [3] -4.2% | [4] -50.4% | [5] -19.7% | [6] 5.5%

CC(C)/C=C/C1(C(C)C)C(=O)NC(=O)NC1=O
inactive: [1] 19.5% | [2] 9.5% | [3] -4.85% | [4] 14.1% | [5] 3.9% | [6] 3.1%

O=C1NC(=S)N/C1=C/c1ccccc1O
inactive: [1] 12.3% | [2] 6.65% | [3] -27.6% | [4] -14.8% | [5] -27.7% | [6] -42.4%

S=P1(c2ccccc2)C=C(N2CCCC2)CC1 (stereo not given)
inactive: [1] 20.4% | [2] 20.2% | [3] 16.6% | [4] 1.7% | [5] 11.7% | [6] 20.4%

COc1cc(N=Nc2ccc([N+](=O)[O-])cc2)ccc1N(CCCl)CCCl
inactive: [1] -8.55% | [2] -13.2% | [3] -16.9% | [4] 11.2% | [5] -10.6% | [6] 12.8%

CC1OC(n2cc(C(N)=O)c3c(N)ncnc32)C(O)C1O (stereo not given)
inactive: [1] 19.4% | [2] 20.9% | [3] 3.75% | [4] 16.9% | [5] 14.2% | [6] 20.1%

CC(=O)C(I)C(C)=O.[Cr]
inactive: [1] 2.45% | [2] -18.9% | [3] 8.6% | [4] 16.4% | [5] 14.4% | [6] 5.4%

CC1=C2[C@H]3OC(=O)[C@@H](C)[C@@H]3CC[C@@]2(C)C=CC1=O
inactive: [1] 20.6% | [2] 5.9% | [3] 1.15% | [4] 15.2% | [5] 2.25% | [6] 12.6%

CCC1([N+](=O)[O-])COP(=O)(NCc2ccncc2)OC1 (stereo not given)
inactive: [1] 8.4% | [2] -8.4% | [3] -5.95% | [4] 10.6% | [5] -5.6% | [6] 12.3%

O=C1OC(Br)c2ccccc21 (stereo not given)
inactive: [1] -11.4% | [2] -27.7% | [3] -8% | [4] 7% | [5] -20.1% | [6] -7.65%

N#CN=C(N)NC#N
inactive: [1] 24.1% | [2] 12.9% | [3] 7.3% | [4] 0.55% | [5] 13.8% | [6] 17.1%

c1ccc(C(c2ccccc2)C2CCNCC2)cc1
inactive: [1] 29.1% | [2] 6.8% | [3] 3.2% | [4] 16.2% | [5] 32.6% | [6] 2.85%

c1ccc(C[N+]23CN4CN(CN(C4)C2)C3)cc1
inactive: [1] 9.5% | [2] -20% | [3] -7.6% | [4] 8.65% | [5] -18.2% | [6] -6.5%

CCOP12(OCC)NC(=O)OC1(C(F)(F)F)c1ccccc1O2 (stereo not given)
inactive: [1] -19.4% | [2] 3.9% | [3] -38% | [4] -7% | [5] -26.4% | [6] -36.4%

Cc1cc(C)c(CCl)cc1CCl
inactive: [1] 16.2% | [2] -5.75% | [3] 26.4% | [4] -7% | [5] -7.15% | [6] 27.8%

[C-]#[O+].[C-]#[O+].[C-]#[O+].[Cr].c1ccc(P(CC[PH+](CC[PH+](CC[PH+](c2ccccc2)c2ccccc2)c2ccccc2)c2ccccc2)c2ccccc2)cc1 (stereo not given)
inactive: [1] 36.3% | [2] 13.6% | [3] 41.5% | [4] 18.6% | [5] 33.8% | [6] 37.8%

O=C1C2CC(CN3CCCCC23)C2CCCCN12 (stereo not given)
inactive: [1] -4.55% | [2] -24.1% | [3] 18.9% | [4] 8.35% | [5] -4.15% | [6] -24.2%

CC[C@@H]1[C@H]2C[C@H]3[C@@H]4N(C)c5ccccc5[C@]45C[C@@H](C2[C@H]5O)N3[C@H]1O (stereo not given in full)
inactive: [1] -12.4% | [2] -6.15% | [3] -5.15% | [4] 5.05% | [5] -13.7% | [6] 15.6%

CCCCCCP(=O)(CCCCCC)CCCCCC (tested in a mixture with another compound)
active: [1] 77.3% | [2] 83.6% | [3] 87.5% | [4] 78.6% | [6] 84.2%
inactive: [5] 62%

Cc1cc([N+](=O)[O-])c(N)c([N+](=O)[O-])c1
inactive: [1] -1.55% | [2] -11.1% | [3] -9.8% | [4] 3.6% | [5] -10.8% | [6] -4.75%

O=c1[nH]cc([N+](=O)[O-])cc1[N+](=O)[O-]
inactive: [1] 1.5% | [2] -16.6% | [3] -2.25% | [4] 22.7% | [5] -15.6% | [6] 0.5%

CC(C)N=Cc1ccccc1O.CC(C)N=Cc1ccccc1O.[Ni]
inactive: [1] 51.3% | [2] 1.1% | [3] 48.6% | [4] -4.45% | [5] 7.05% | [6] 22.2%

CN(C)CCCc1c[nH]c2ccccc12
inactive: [1] -20.4% | [2] -6.6% | [3] -4.85% | [4] -7.5% | [5] -52.5% | [6] 8.25%

Nn1cnnc1
inactive: [1] -12.9% | [2] -7.95% | [3] -9.7% | [4] -9.35% | [5] -3.05% | [6] -16.2%

COS(=O)(=O)c1ccc(C)cc1
inactive: [1] 24.2% | [2] -1.85% | [3] -8.2% | [4] 12.7% | [5] -7.7% | [6] -3.75%

O=NN1CCCCC1
inactive: [1] -18.2% | [2] 7.1% | [3] 28.4% | [4] -15.1% | [5] 0.15% | [6] 18.9%

c1ccc(C2(N3CCOCC3)CSC2)cc1
inactive: [1] -6.05% | [2] -4.8% | [3] 1.15% | [4] -16.9% | [5] -44.6% | [6] -6.75%

CC1(c2cccc(N(CCCl)CCCl)c2)NC(=O)NC1=O (stereo not given)
inactive: [1] 25.1% | [2] 27.4% | [3] 13.2% | [4] 3.9% | [5] 19.9% | [6] 40.4%

O=S(=O)(F)c1ccccc1
inactive: [1] 35.8% | [2] -0.6% | [3] -11.4% | [4] -59.8% | [5] 2.1% | [6] 6.85%

CC(=O)NCN(C)[N+](=O)[O-]
inactive: [1] -9.6% | [2] -4.95% | [3] 8.85% | [4] -11% | [5] -19.8% | [6] -6.5%

CNC(=O)O/N=C(\SC)C(=O)N(C)C
inactive: [1] -39.9% | [2] -27.2% | [3] -5.05% | [4] -31.2% | [5] -3.1% | [6] -1.05%

C[C@H](O)CCC(=O)c1ccoc1
inactive: [1] -5.65% | [2] -2.6% | [3] -22.1% | [4] 6.2% | [5] -22.1% | [6] -14.1%

O=P1(N(CCCl)CCCl)Oc2ccc(Cl)cc2Sc2c(ccc(Cl)c2Cl)O1 (stereo not given)
inactive: [1] 43.5% | [2] 7.9% | [3] 40.5% | [4] 40.5% | [5] 35.4% | [6] 46.7%

CCCC(NC(=O)CCl)C(=O)O (stereo not given)
inactive: [1] -13.1% | [2] -18.1% | [3] -11.4% | [4] -73.8% | [5] 0.65% | [6] -8.25%

N#CC(C#N)=Cc1ccccc1C(=O)O
inactive: [1] 14.9% | [2] 11.3% | [3] -12.3% | [4] 14.7% | [5] 7.15% | [6] -4.1%

OCCCNCc1cccnc1
inactive: [1] 9.55% | [2] -3.05% | [3] -0.75% | [4] 29.2% | [5] -3.8% | [6] 25.9%
